From PubChem BioAssay
Rv3671c inh = Rv3671c (M. tuberculosis) protease inhibition; 0.048% of 320,000 active; P9WHR9; inhibition, % at 5.96 µM; in the data active = inhibition above about 38%;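 note: extracellular domain of Rv3671c used as enzyme; 0% = enzyme with DMSO and 100% = no enzyme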
RecA intein inh = inhibitors of M. tuberculosis RecA intein splicing; AID 2221; inhibition, % (no concentration beside the values); cell-free RecA intein splicing, fluorescence; 0.75% of 290,000 active; in the data active = inhibition above about 30%; inconclusive = no clear call, values can overlap the other calls;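 note: 0% = vehicle wells and 100% = reference inhibitor control wells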
Mtb UGM inh = blocks M. tuberculosis UGM enzyme. 0.06% of 320,000 active. inhibition, % at 10 µM. P9WIQ1. purified UGM, fluorescence polarization probe displacement; in the data active = inhibition above about 10%, passing the limit was not always enough; inconclusive = no clear call, values can overlap the other calls
Target sequence (P9WIQ1 whole entry, looked up): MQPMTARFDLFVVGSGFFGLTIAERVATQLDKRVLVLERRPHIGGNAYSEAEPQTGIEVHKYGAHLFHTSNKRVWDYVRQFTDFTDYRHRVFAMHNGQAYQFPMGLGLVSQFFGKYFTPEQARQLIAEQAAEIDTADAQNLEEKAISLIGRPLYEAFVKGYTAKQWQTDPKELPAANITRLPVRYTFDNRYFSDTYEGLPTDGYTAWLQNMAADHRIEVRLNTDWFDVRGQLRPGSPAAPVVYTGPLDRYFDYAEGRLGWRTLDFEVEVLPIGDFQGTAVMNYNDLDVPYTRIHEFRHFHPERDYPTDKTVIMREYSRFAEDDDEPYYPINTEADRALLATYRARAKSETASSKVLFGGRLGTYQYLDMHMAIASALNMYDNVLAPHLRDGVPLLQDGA
Mtb bLac sens = beta-lactam sensitization of Mtb H37Rv. M. tuberculosis H37Rv growth with meropenem, percent inhibition. inhibition, % at 25 µM. 0.27% of 330,000 active. AID 434955; call rule not given here;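 note: growth measured after seven days incubation then overnight dye step; 0% = bacteria only wells and 100% = bacteria with antibiotic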
GDH-TPI counter-1 = counter-screen for M. tuberculosis FBA inhibitors: GDH-TPI coupled enzymes; GDH-TPI coupled enzyme counterscreen, NADH absorbance; inhibition, % at 4.8 µM; 1.2% of 360,000 active; AID 588335; in the data active = inhibition above about 30%;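 note: 0% = DMSO wells and 100% = wells lacking the enzyme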
Mtb FBA inh = inhibits M. tuberculosis FBA enzyme; P9WQA3; purified M. tuberculosis FBA, fluorescence read-out; inhibition, % at 1 µM; 2.3% of 360,000 active; AID 588726;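 note: 0% = vehicle and 100% = reference inhibitor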
Mtb FBA inh conf = Mtb FBA inhibition, confirmed; inhibition, % at 1 µM; shares compounds with Mtb FBA inh; purified M. tuberculosis FBA, fluorescence read-out; 78% of 5,600 active; AID 651616;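 note: 0% = vehicle wells and 100% = reference inhibitor wells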
GDH-TPI counter-2 = GDH-TPI inhibition counter-screen for FBA inhibitors; shares compounds with Mtb FBA inh; GDH-TPI coupled enzyme counterscreen, fluorescence; inhibition, % at 1 µM; 81% of 5,600 active; in the data active = inhibition above about 10%
Active calls of the source: *. In the library only some 4% were active in any assay of this set; here they are far more common. Cut-off read from the data, not from the text of the source, unless noted: active = inhibition above about 27%; inactive = the rest.

For Cc1cccc(-n2cc(-c3ccccc3)[nH]c2=S)c1 the results were Rv3671c inh -2.8, RecA intein inh 3.7, Mtb UGM inh -1.8, Mtb bLac sens -4.1, GDH-TPI counter-1 -0.4 and Mtb FBA inh 0.1.
CCc1nc(N2CCN(C(C)=O)CC2)c(C#N)c2c1COC(C)(C)C2 was read as Rv3671c inh 2.1, RecA intein inh -1.1, Mtb UGM inh 0.1, Mtb bLac sens -2.8, GDH-TPI counter-1 0.8, Mtb FBA inh 36.0*, Mtb FBA inh conf 3.4 and GDH-TPI counter-2 -1.3.
`O=C(Nc1ccc2ccccc2c1)N1CCN(c2ncccc2C(F)(F)F)CC1` gave Rv3671c inh -8.0, RecA intein inh 2.8, Mtb UGM inh 0.0, Mtb bLac sens 0.8, GDH-TPI counter-1 -2.5, Mtb FBA inh 36.5*, Mtb FBA inh conf -9.2 and GDH-TPI counter-2 -5.4.
`CCSc1nnc(SCC(=O)NC2CCCCC2)s1` gave Rv3671c inh 0.0, Mtb UGM inh -0.7, Mtb bLac sens 0.1, GDH-TPI counter-1 9.9 and Mtb FBA inh -0.7.
`Cn1c2ccccc2c2cc(C(=O)N3CCN(CCO)CC3)sc21` gave Rv3671c inh 4.1, RecA intein inh 5.7, Mtb UGM inh -3.8, Mtb bLac sens -4.1, GDH-TPI counter-1 17.8, Mtb FBA inh 29.0*, Mtb FBA inh conf 121.6* and GDH-TPI counter-2 90.1*.
Screening CN(C(=O)COC(=O)CCCN1C(=O)c2cccc3cccc(c23)C1=O)C1CCS(=O)(=O)C1 (stereo not given) returned Rv3671c inh 3.3, RecA intein inh -0.6, Mtb UGM inh -2.5, Mtb bLac sens -6.0, GDH-TPI counter-1 13.2, Mtb FBA inh 28.8*, Mtb FBA inh conf 144.2* and GDH-TPI counter-2 99.7*.
COc1ccccc1CN(C)C(=O)c1sccc1-c1ccccc1 was read as Rv3671c inh -7.0, RecA intein inh 10.3, Mtb UGM inh -3.3, Mtb bLac sens -4.4, GDH-TPI counter-1 4.5 and Mtb FBA inh -1.9.
C/C(=N\NC(=O)c1ccco1)c1ccc(NC(=O)C(F)(F)F)cc1 was read as RecA intein inh 1.1, GDH-TPI counter-1 8.4 and Mtb FBA inh -1.2.
Screening CN(C)S(=O)(=O)c1ccc(C(=O)N2CC(=O)Nc3ccc(F)cc3C2c2ccc(F)cc2)cc1 (stereo not given) returned Rv3671c inh -5.6, RecA intein inh 0.6, Mtb UGM inh 1.8, Mtb bLac sens -4.6, GDH-TPI counter-1 7.6 and Mtb FBA inh 0.7.
Cn1ccc2c(-c3cccc4ccccc34)cc3c(c21)C1CCC3O1 (stereo not given) was read as Mtb FBA inh 57.6*, Mtb FBA inh conf 60.0* and GDH-TPI counter-2 41.5*.
For CC(C)C(=O)Nc1nc2cc3c(cc2s1)OCCO3 the results were Rv3671c inh 11.8, RecA intein inh 0.9, Mtb UGM inh -1.5, Mtb bLac sens -2.2, GDH-TPI counter-1 -0.3 and Mtb FBA inh 1.8.
For COCCNc1oc(/C=C/c2cccc(OC)c2)nc1S(=O)(=O)c1ccccc1 the results were GDH-TPI counter-1 31.9*, Mtb FBA inh 47.2*, Mtb FBA inh conf 123.0* and GDH-TPI counter-2 89.4*.
For Cc1ccc(S(=O)(=O)Oc2cccc(/C=N/n3cnnc3)c2)cc1 the results were Rv3671c inh -4.1, RecA intein inh 2.6, Mtb UGM inh 0.5, Mtb bLac sens -4.3, GDH-TPI counter-1 1.1 and Mtb FBA inh -0.9.
For O=c1[nH]c(C2CCN(S(=O)(=O)c3cccc([N+](=O)[O-])c3)CC2)nc2c1nnn2Cc1ccccc1 the results were Rv3671c inh 0.7, RecA intein inh 4.4, Mtb UGM inh 1.4, Mtb bLac sens 8.6, GDH-TPI counter-1 -1.5 and Mtb FBA inh 1.9.
`Cc1ccc(C2(C)NC(=O)N(CC(=O)NC(=O)NC(C)C)C2=O)cc1` (stereo not given) gave Rv3671c inh 7.7, RecA intein inh -1.2, Mtb UGM inh 1.4, Mtb bLac sens -3.1, GDH-TPI counter-1 6.2 and Mtb FBA inh 3.4.
CC1=CC(=C2N=C(c3ccccc3)OC2=O)C=C(C)O1 was read as Rv3671c inh -2.0, RecA intein inh -0.4, Mtb UGM inh 4.1, Mtb bLac sens 7.2, GDH-TPI counter-1 1.7 and Mtb FBA inh -11.3.
`Cc1ccn2cc(CCNC(=O)C3CC=CCC3C(=O)O)nc2c1` (stereo not given) gave Rv3671c inh -4.2, Mtb UGM inh 0.2, Mtb bLac sens -6.5, GDH-TPI counter-1 3.6, Mtb FBA inh 31.3*, Mtb FBA inh conf active and GDH-TPI counter-2 active.
Screening Cc1nn(CC(=O)Nc2ccc(N3CCOCC3)cc2)c(C)c1Cl returned Rv3671c inh -2.1, RecA intein inh 1.3, Mtb UGM inh 0.1, Mtb bLac sens 2.2, GDH-TPI counter-1 -7.4 and Mtb FBA inh 1.5.
Screening Cc1cc(NCCN2CCCCC2)n2c(nc3ccccc32)c1C#N returned RecA intein inh -34.3.
Cc1ccc2nc3c(cc(C(=O)NC4CCCC4)c(=N)n3CCCn3ccnc3)c(=O)n2c1 was read as Rv3671c inh 1.3, RecA intein inh -244.6, Mtb UGM inh 2.3 and Mtb bLac sens -1.1.
Screening O=S(=O)(c1cccs1)N1CN(Cc2ccccc2)c2nc3ccccc3nc21 returned Rv3671c inh -7.4, RecA intein inh -1.0, Mtb UGM inh 4.3, Mtb bLac sens -14.1, GDH-TPI counter-1 35.6*, Mtb FBA inh 32.4*, Mtb FBA inh conf 39.8* and GDH-TPI counter-2 27.1*.
`Cc1ccc2nc(C3CCCCC3)c(Cc3ccccc3)n2c1` gave Mtb FBA inh 28.5*, Mtb FBA inh conf 2.9 and GDH-TPI counter-2 -3.3.
For CCn1ncc(-c2ccnc3cc(C(=O)O)nn23)c1C the results were Rv3671c inh 5.5, RecA intein inh 4.8, Mtb UGM inh 0.0, Mtb bLac sens -2.5, GDH-TPI counter-1 8.7, Mtb FBA inh 68.0*, Mtb FBA inh conf 137.4* and GDH-TPI counter-2 130.9*.
`CCOP(=O)(OCC)c1nc(-c2ccc(F)cc2)oc1NCc1ccccc1` gave Rv3671c inh -0.9, RecA intein inh 4.8, Mtb UGM inh 0.2, Mtb bLac sens -1.5, GDH-TPI counter-1 2.7, Mtb FBA inh 76.8*, Mtb FBA inh conf 45.8* and GDH-TPI counter-2 28.9*.
`C[C@H](O)[C@@H]1C(=O)N2CCc3c([nH]c4ccccc34)[C@@H]2C[C@@H]1N(C)C(=O)Nc1cccc2ccccc12` gave Mtb FBA inh 73.8*, Mtb FBA inh conf 26.7 and GDH-TPI counter-2 24.1*.
